PubChem BioAssay
The source made the active and inactive calls.

Assays:
[1] = optical density shifts of acrAB sulA E. coli – strain DRC41, OD650, 48 h, E. coli filamentation inducer project, primary screen (AID 1152); details: higher = more signal, called active from +8 up or from −8 down;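 note: E. coli MC1000 strain DRC41 lacking acrAB efflux pump and sulA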
[2] = probe aLefty1 binding on compound microarray – biochemical, small-molecule microarray, 635/667 nm fluorescence, primary screen (AID 1153); details: higher = more signal;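 note: score merges spot fluorescence with signal-to-noise ratio from the scanned slide images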
[3] = plasmodial surface anion channel blockers, osmotic lysis – cell-based, P. falciparum Indochina, OD700, 1 h, primary screen (AID 1154); details: P. falciparum Indochina infected RBC osmotic lysis, higher = more signal, called active from +8 up or from −8 down
[4] = plasmodial surface anion channel blockers, osmotic lysis – cell-based, P. falciparum Indochina, OD700, 2 h, primary screen (AID 1155);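 note: lysis reports solute entry through the parasite surface anion channel PSAC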; details: P. falciparum Indochina infected erythrocytes, higher = more signal, called active from +8 up or from −8 down
[5] = changes in parasitized red cell lysis, either direction – P. falciparum Indochina, OD700, 3 h, PSAC antagonist project, primary screen (AID 1156); details: P. falciparum-infected erythrocytes, osmotic lysis, higher = more signal, called active from +8 up or from −8 down
[6] = plasmodial surface anion channel blockers, osmotic lysis – cell-based, P. falciparum Indochina, OD700, 18 h, primary screen (AID 1157); details: P. falciparum Indochina infected erythrocytes, osmotic lysis OD700, 18 h; higher = more signal, called active from +8 up or from −8 down
[7] = S6 kinase pathway phospho-S6 level changes – cell-based, A549, cytoblot, luminescence, serum-stimulated, primary screen (AID 1158); details: 5 h, higher = more signal;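 note: serum-stimulated A549 lung adenocarcinoma cells; signal is phosphorylated S6 detected by cytoblot immunostaining with HRP secondary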
[8] = biological target: NADPH oxidase 2 (Homo sapiens) (UniProt P04839); experiment: compounds shifting NOX2 Amplex Red fluorescence – cell-based, HEK293-NOX2, PMA-stimulated, NOX inhibitor project, primary screen (AID 1159); details: 45 min, higher = more signal, called active from +8 up or from −8 down; note: test concentration not given here
Sequence of NADPH oxidase 2 (Homo sapiens) (P04839 whole entry, looked up): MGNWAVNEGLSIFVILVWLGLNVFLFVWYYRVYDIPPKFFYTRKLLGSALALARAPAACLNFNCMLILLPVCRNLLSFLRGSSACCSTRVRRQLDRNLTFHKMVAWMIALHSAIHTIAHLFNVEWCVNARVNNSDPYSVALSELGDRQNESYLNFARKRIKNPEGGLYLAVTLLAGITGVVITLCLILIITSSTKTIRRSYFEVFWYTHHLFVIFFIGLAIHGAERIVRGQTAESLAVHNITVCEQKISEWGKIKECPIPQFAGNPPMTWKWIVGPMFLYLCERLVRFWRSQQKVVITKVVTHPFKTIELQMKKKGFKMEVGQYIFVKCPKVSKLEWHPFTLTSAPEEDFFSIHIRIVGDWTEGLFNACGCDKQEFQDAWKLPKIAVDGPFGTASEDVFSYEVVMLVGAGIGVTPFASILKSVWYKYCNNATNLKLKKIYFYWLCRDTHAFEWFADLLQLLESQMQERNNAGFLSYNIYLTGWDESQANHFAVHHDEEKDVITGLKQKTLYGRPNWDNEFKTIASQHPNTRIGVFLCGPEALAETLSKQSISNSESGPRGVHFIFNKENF

[9] = biological target: NADPH oxidase 4 (Homo sapiens) (UniProt Q9NPH5); experiment: compounds shifting NOX4 Amplex Red fluorescence – cell-based, HEK293-NOX4, tetracycline-induced, NOX inhibitor project, primary screen (AID 1160); details: HEK293-NOX4, Amplex Red H2O2 fluorescence, 45 min; higher = more signal, called active from +8 up or from −8 down
Sequence of NADPH oxidase 4 (Homo sapiens) (Q9NPH5 whole entry, looked up): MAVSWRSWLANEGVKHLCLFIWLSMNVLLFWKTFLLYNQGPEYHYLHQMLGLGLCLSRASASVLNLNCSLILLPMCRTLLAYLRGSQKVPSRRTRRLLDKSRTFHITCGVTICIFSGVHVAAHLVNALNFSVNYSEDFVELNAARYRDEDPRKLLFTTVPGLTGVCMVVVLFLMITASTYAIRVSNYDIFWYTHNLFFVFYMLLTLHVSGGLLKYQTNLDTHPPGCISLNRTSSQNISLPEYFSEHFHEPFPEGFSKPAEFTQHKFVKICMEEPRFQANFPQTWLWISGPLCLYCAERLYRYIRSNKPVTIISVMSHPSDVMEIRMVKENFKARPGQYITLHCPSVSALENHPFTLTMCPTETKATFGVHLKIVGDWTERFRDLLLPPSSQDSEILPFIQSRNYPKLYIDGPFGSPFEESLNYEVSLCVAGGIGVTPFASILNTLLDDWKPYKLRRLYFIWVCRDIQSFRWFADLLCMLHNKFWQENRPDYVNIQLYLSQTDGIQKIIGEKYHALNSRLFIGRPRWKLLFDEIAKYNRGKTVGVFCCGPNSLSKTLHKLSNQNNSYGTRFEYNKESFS

[10] = biological target: NADPH oxidase 5 (Homo sapiens) (UniProt Q96PH1); experiment: compounds shifting NOX5 Amplex Red fluorescence – cell-based, HEK293-NOX5, NOX inhibitor project, primary screen (AID 1161); details: HEK293-NOX5, ionomycin, 45 min, higher = more signal
Sequence of NADPH oxidase 5 (Homo sapiens) (Q96PH1 whole entry, looked up): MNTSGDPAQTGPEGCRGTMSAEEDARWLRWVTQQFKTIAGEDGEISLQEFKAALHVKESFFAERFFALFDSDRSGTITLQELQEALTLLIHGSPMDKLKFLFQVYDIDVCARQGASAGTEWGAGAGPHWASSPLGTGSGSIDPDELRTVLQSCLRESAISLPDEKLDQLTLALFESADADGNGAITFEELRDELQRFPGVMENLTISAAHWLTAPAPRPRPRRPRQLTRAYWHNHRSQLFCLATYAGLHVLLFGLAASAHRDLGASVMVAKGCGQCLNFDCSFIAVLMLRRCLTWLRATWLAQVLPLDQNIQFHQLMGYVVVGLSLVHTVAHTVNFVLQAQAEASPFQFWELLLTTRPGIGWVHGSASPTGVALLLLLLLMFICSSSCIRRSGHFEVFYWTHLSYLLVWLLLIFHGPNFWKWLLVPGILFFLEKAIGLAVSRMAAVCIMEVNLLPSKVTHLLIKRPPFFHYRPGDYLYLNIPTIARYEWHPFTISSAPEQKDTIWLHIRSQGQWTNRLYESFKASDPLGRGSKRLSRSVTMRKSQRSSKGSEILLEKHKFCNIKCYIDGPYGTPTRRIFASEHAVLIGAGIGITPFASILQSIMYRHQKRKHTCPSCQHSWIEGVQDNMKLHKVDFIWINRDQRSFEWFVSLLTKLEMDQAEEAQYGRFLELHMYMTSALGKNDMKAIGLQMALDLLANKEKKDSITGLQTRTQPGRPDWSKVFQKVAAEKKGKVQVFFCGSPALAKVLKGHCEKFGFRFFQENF

SMILES | z-score [1] | composite z-score [2] | z-score [3] | z-score [4] | z-score [5] | z-score [6] | z-score [7] | z-score [8] | z-score [9] | z-score [10]
CCCCNC(=O)c1ccc(C#CC(C)(C)C)c(OC(C)=O)c1 | 0.567 (inactive) | -0.148 | 4.63 (inactive) | 0.802 (inactive) | 2.09 (inactive) | 0.181 (inactive) | 0.355 | -0.137 (inactive) | 0.344 (inactive) | 0.416
C=C[C@H](C)[C@H](OC(=O)Nc1ccc(SC)cc1)c1ccc(OCCO)cc1 | -1.79 (inactive) | 0.329 | 27.6 (active) | 15.6 (active) | 1.91 (inactive) | 0.184 (inactive) | 1.58 | -0.831 (inactive) | -0.356 (inactive) | -0.756
COc1cc2c(cc1O)C=[N+](Cc1sc3ccccc3c1Cl)CC2 | -0.569 (inactive) | 0.065 | 5.58 (inactive) | 2 (inactive) | -0.703 (inactive) | 1.58 (inactive) | -0.336 | -3.84 (inactive) | -2.35 (inactive) | -4.02
Cc1ccc(S[C@]2(C(=O)NCCN3CCOCC3)CC(=O)N(Cc3ccccc3Cl)[C@@H]2c2ccc(CO)cc2I)cc1 | 0.377 (inactive) | 1.55 | 5.93 (inactive) | 0.989 (inactive) | 0.676 (inactive) | 0.4 (inactive) | -0.389 | 1.78 (inactive) | -1.12 (inactive) | 1.15
[N-]=[N+]=Nc1ccccc1[C@@H]1OC(c2ccc(OCCCO)cc2)=N[C@]1(Cc1ccccc1)C(=O)O | 0.78 (inactive) | 0.433 | 33.2 (active) | 30 (active) | 3.46 (inactive) | 8.04 (active) | -0.465 | -1.61 (inactive) | 1.27 (inactive) | -0.586
CCCC=C(CCC)[C@@H](NP(=O)(c1ccccc1)c1ccccc1)c1ccc(-c2ccccc2)cc1 | -1.61 (inactive) | 0.408 | 3.5 (inactive) | 0.766 (inactive) | -1.07 (inactive) | 0.96 (inactive) | -0.422 | -1.02 (inactive) | -1.94 (inactive) | 2.3
O=C1OCCC=C[C@H]2OC34C=CCN(Cn5nnc6ccccc65)C(=O)[C@H]3N(CCCO)C(=O)[C@@H]4C12 (stereo not given in full) | 1.24 (inactive) | -0.321 | 0.502 (inactive) | -1.23 (inactive) | 1.65 (inactive) | -1.32 (inactive) | 0.601 | 0.813 (inactive) | -0.341 (inactive) | -1.35
C=C(COC)/C(=C/C[C@H](OC(=O)c1ccncc1)c1ccc(CO)o1)c1cnc2ccccc2c1 | -0.504 (inactive) | 0.213 | 6.19 (inactive) | 0.807 (inactive) | 1.35 (inactive) | 0.307 (inactive) | -0.959 | 1.13 (inactive) | -0.163 (inactive) | -0.377
CCCCC(CC)C(O)C1C=CC2C(=O)N(c3ccccc3)C(=O)C2N1Nc1ccc(C#N)cc1 (stereo not given) | 0.344 (inactive) | 0.834 | 9.85 (active) | 2.68 (inactive) | 1.89 (inactive) | 1.54 (inactive) | -0.423 | 0.414 (inactive) | -2.2 (inactive) | -1.91
COCC(=C=CC[C@H](O)c1ccc(OCCO)cc1)CCO | 0.367 (inactive) | 0.0774 | 9.25 (active) | 1.02 (inactive) | 0.934 (inactive) | 0.381 (inactive) | -0.439 | 1.03 (inactive) | 0.57 (inactive) | -0.704
COCCOC(=O)N1C(=O)[C@@]2(c3cc(C#CCCO)ccc31)[C@H](C(=O)Nc1nc3ccccc3s1)[C@H]1C(=O)O[C@H](c3ccccc3)[C@H](c3ccccc3)N1[C@@H]2c1ccc(O)cc1 | 0.0106 (inactive) | 0.126 | 1.41 (inactive) | 0.523 (inactive) | 1 (inactive) | 0.417 (inactive) | 0.0869 | 1.43 (inactive) | 0.0581 (inactive) | 0.329
O=C1C2C=CC(C(O)c3cccc(O)c3)N(Nc3ccc([N+](=O)[O-])cc3)C2C(=O)N1c1ccccc1 (stereo not given) | -0.367 (inactive) | 0.0361 | 23.8 (active) | 5.34 (inactive) | 3.57 (inactive) | 1.22 (inactive) | -0.609 | -2.1 (inactive) | -4.41 (inactive) | -4.26
CCOC(=O)C[C@H]1[C@H](OC(=O)c2ccc(C(=O)c3ccccc3)cc2)[C@@H](NC(=O)c2ccc(-c3ccccc3)cc2)c2cc(OCCCO)ccc2N1C(=O)Cc1ccc(OC)cc1 | 0.548 (inactive) | 0.344 | 11.8 (active) | 1.62 (inactive) | -0.455 (inactive) | 0.429 (inactive) | 0.53 | -0.44 (inactive) | 0.397 (inactive) | 0.501
COc1cc2c(cc1O)C(c1cccs1)N(Cc1cc3c(cc1Br)OCO3)CC2 (stereo not given) | -1.8 (inactive) | -0.566 | 10.2 (active) | 2.26 (inactive) | -1.06 (inactive) | 1.41 (inactive) | 0.0127 | -4.19 (inactive) | -2.38 (inactive) | -2.26
O=C(O)[C@@H]1C[C@@H]2C(=O)N3CCC[C@H]3C(=O)N2[C@@H]1c1ccc(O)cc1 | 2.3 (inactive) | 0.266 | 3.69 (inactive) | -0.325 (inactive) | -3.21 (inactive) | -1.54 (inactive) | 0.722 | -8.21 (active) | -4.92 (inactive) | -5.18
C[N+](C)(C)CCCC[C@@H]1NC(=O)[C@@H]2C[C@H](C(=O)NCCCCCCN)[C@H](c3cccc(OCCO)c3)N2C1=O | 0.0598 (inactive) | 2.07 | 2.07 (inactive) | 0.679 (inactive) | 0.837 (inactive) | 0.229 (inactive) | 0.38 | 0.827 (inactive) | 0.0305 (inactive) | 0.559
O=C(NCc1ccc(F)cc1)[C@H]1C[C@H]2C(=O)NCC(=O)N2[C@H]1c1ccc(O)cc1 | 0.357 (inactive) | 0.239 | 1.11 (inactive) | 0.285 (inactive) | -2.04 (inactive) | 0.4 (inactive) | -0.337 | 0.992 (inactive) | 0.558 (inactive) | 0.693
CCOC(=O)C1=CC[C@@H](c2ccccc2F)N(S(=O)(=O)c2ccc(C)cc2)[C@H]1c1ccccc1 | -1.33 (inactive) | -0.0544 | 0.353 (inactive) | 1.17 (inactive) | 0.0175 (inactive) | 0.338 (inactive) | -0.445 | 0.941 (inactive) | 0.6 (inactive) | 2.18
Cc1ccc(S[C@]2(C(=O)NC(C)C)CC(=O)N(Cc3cc(C(F)(F)F)cc(C(F)(F)F)c3)[C@@H]2c2ccc(CO)cc2)cc1 | -0.16 (inactive) | -0.0252 | 2.96 (inactive) | 0.812 (inactive) | 0.497 (inactive) | 0.672 (inactive) | -0.768 | -0.00496 (inactive) | -0.242 (inactive) | 0.128
CC1CC/C=C\[C@H]2OC34C=CCN(Cc5ccccc5)C(=O)[C@H]3N(C(CO)C(C)C)C(=O)[C@@H]4C2C(=O)O1 (stereo not given in full) | 0.084 (inactive) | -0.149 | 1.42 (inactive) | 0.667 (inactive) | 0.97 (inactive) | 0.304 (inactive) | -0.529 | 1.84 (inactive) | 0.983 (inactive) | 2.21
COCCOC(=O)N1C(=O)[C@@]2(c3ccccc31)[C@H](C(=O)NC[C@H](O)c1ccccc1)[C@H]1C(=O)O[C@H](c3ccccc3)[C@H](c3ccccc3)N1[C@@H]2c1ccc(O)cc1 | 0.503 (inactive) | -0.671 | 1.89 (inactive) | 0.74 (inactive) | -0.0724 (inactive) | 0.786 (inactive) | 0.315 | 1.22 (inactive) | 0.4 (inactive) | 0.855
CCCC1(C(=O)OC)C=C2C(=C(C)C(=O)C2C)CN1 (stereo not given) | -1.8 (inactive) | 0.193 | -0.0775 (inactive) | -0.0273 (inactive) | -0.0148 (inactive) | 0.274 (inactive) | -0.386 | 0.43 (inactive) | -1.28 (inactive) | -2.88
CC(C)[Si](C#CCCCC#N)(O[C@H](c1ccccc1)c1cn(Cc2ccccc2)nn1)C(C)C | 1.99 (inactive) | -0.253 | 1.05 (inactive) | 0.0907 (inactive) | 0.866 (inactive) | 0.137 (inactive) | 0.249 | -0.502 (inactive) | 0.912 (inactive) | 0.536
O[C@@H](Cc1ccccc1)[C@@H](/C=C/C1CC1)N(CC#Cc1ccccc1)Cc1ccccc1Br | 0.241 (inactive) | 0.187 | 2.05 (inactive) | 1.37 (inactive) | 0.108 (inactive) | 0.475 (inactive) | 0.131 | -0.612 (inactive) | 0.221 (inactive) | -0.586
CCOC(=O)C[C@H]1[C@H](OC(=O)c2cc3ccccc3oc2=O)[C@@H](NC(=O)c2ccccc2)c2cc(OCCCO)ccc2N1C(=O)c1ccccc1 | 0.0768 (inactive) | 0.158 | 0.609 (inactive) | -1.44 (inactive) | -0.35 (inactive) | -2.88 (inactive) | 0.312 | -0.423 (inactive) | -1.07 (inactive) | -0.713
COc1ccc([Si](C)(C)[C@H]2[C@H](CC(=O)N3Cc4ccccc4C[C@H]3CO)O[C@@]3(C(=O)N(Cc4ccc(N5CCOC5=O)cc4)c4ccccc43)[C@@H]2C)cc1 | -0.742 (inactive) | -0.0611 | 8.34 (active) | 1.85 (inactive) | 0.863 (inactive) | 0.82 (inactive) | 0.718 | -0.659 (inactive) | 0.611 (inactive) | -0.344
